Experimental findings from PubChem BioAssay (EPA / NIEHS) are described below.

Active and inactive are the calls of the source. How the source made its calls: active means hit-call score of the fitted dose curve at least 0.9, where 1 is the maximum; inactive means score below 0.9.

The nature of assay [1]: ATG_NFI_CIS: Attagene CIS-FACTORIAL HepG2 Assay for human Nuclear Factor I (NFI) (AID 2282989). The conditions noted are these: HepG2 cis-regulatory reporter, NFI response element transcription; actives raise or lower the signal. In outline: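 Multiplexed cis-reporter system in human HepG2 cells reports native TF activity as reporter mRNA induction 24 h post-dose. Fragments labelled with 6-FAM, HpaI-digested and resolved by capillary electrophoresis; activity fitted both directions versus DMSO.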

In assay [2] the target is Myc proto-oncogene protein (Homo sapiens) (UniProt P01106). The assay is described as follows: ATG_Myc_CIS: Attagene CIS-FACTORIAL HepG2 Assay for human Myelocytomatosis (Myc) Proto-Oncogene Transcription Factor (AID 2282990). The conditions noted are these: HepG2, Attagene cis-reporter transcription factor activity; actives raise or lower the signal. Summed up: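 Read-out: fluorescent reporter mRNA fragments resolved by capillary electrophoresis after RT-PCR. Human HepG2 liver cells carried transfected cis-element reporter units and were dosed for 24 h. Gain or loss of signal fitted relative to DMSO baseline.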

Assay [3] can be described thus: ATG_NF_kB_CIS: Attagene CIS-FACTORIAL HepG2 Assay for human Nuclear Factor Kappa B (NF-kB) (AID 2282991). The conditions noted are these: HepG2 Attagene cis-factorial NF-kB reporter mRNA; actives raise or lower the signal. In outline: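 HepG2, transient multi-reporter transfection, cis promoter elements (endogenous TFs). 24 h exposure. Total RNA → RT → PCR → 6-FAM label → HpaI → CE. Gain/loss vs DMSO.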

The nature of assay [4]: ATG_NRF2_ARE_CIS: Attagene CIS-FACTORIAL HepG2 Assay for human Nuclear Factor Erythroid 2 Related Factor 2 (NFR2) response to Antioxidant Response Elements (ARE) (AID 2282992).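 On AC50: reporter mRNA level measured by RT-PCR and capillary electrophoresis fluorescence.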 The conditions noted are these: HepG2 Attagene ARE/NRF2 reporter, transcription factor activity; actives raise or lower the signal. In outline: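 HepG2 cells transiently transfected with multiplexed cis-element reporter constructs, 24 h after chemical dosing; reporter mRNA quantified by RT-PCR, fluorescent primer extension, HpaI digestion and capillary electrophoresis. Bidirectional fit relative to DMSO.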

Assay [5] is described as follows: ATG_Oct_MLP_CIS: Attagene CIS-FACTORIAL HepG2 Assay for human Octamer-Binding Transcription Factor (Oct) (AID 2282993). The conditions noted are these: HepG2 Attagene cis-factorial Oct reporter, mRNA; actives raise or lower the signal. In outline: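 After 24 h compound exposure, transfected HepG2 cells were lysed for total RNA; reporter-specific cDNA was PCR-amplified, fluorescently labelled and sized by capillary electrophoresis. Bidirectional curve fitting used DMSO as baseline.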

For assay [6], the target named is Cellular tumor antigen p53 (Homo sapiens) (UniProt P04637). The assay is described as follows: ATG_p53_CIS: Attagene CIS-FACTORIAL HepG2 Assay for human p53 Transcription Factor (AID 2282994). The conditions noted are these: HepG2 p53 cis-element reporter, Attagene mRNA; actives raise or lower the signal. Summed up: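 HepG2 cells transiently transfected with cis-regulated multiple reporter transcription units, dosed 24 h. Reporter mRNA measured by RT-PCR, 6-FAM primer extension, HpaI digestion and capillary electrophoresis; bidirectional fit relative to DMSO.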
Sequence of Cellular tumor antigen p53 (Homo sapiens) (P04637 whole entry, looked up): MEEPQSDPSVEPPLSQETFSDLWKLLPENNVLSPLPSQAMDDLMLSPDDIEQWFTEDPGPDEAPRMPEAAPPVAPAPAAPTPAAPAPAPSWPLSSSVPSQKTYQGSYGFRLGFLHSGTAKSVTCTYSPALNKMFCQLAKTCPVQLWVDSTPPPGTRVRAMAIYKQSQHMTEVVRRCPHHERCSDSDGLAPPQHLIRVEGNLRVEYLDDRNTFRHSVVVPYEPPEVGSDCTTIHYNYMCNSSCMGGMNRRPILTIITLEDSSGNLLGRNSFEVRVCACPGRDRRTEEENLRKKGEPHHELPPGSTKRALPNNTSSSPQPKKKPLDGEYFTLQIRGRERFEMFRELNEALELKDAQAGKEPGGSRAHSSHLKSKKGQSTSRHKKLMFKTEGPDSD

Sequence of Myc proto-oncogene protein (Homo sapiens) (P01106 whole entry, looked up, the tested form may be a part): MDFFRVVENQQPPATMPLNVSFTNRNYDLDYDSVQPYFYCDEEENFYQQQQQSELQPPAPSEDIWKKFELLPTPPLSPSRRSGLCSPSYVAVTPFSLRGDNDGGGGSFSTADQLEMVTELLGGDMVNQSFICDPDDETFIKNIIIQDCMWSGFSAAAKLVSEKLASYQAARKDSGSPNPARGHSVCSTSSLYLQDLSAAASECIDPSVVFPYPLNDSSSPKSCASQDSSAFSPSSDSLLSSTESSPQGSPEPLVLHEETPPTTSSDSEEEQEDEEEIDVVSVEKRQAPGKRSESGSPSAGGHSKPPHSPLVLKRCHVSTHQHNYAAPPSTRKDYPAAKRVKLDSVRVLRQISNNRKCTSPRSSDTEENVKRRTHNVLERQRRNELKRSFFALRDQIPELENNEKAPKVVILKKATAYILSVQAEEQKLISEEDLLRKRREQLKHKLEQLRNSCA

With `N#Cc1nc(Cl)c(Cl)c(Cl)c1Cl`, the AC50 (as a rule, the midpoint of the concentration-response curve, whichever way the signal moves) in assay [1] is 6.05 µM (active); in assay [3], 4.63 µM (active); in assay [4], 0.885 µM (active); in assay [5] it was 2.54 µM (active). The compound was classed as inactive in assay [2].

For the compound `CC(c1cc2ccccc2s1)N(O)C(N)=O` (stereo unspecified), the compound was called inactive in assay [1], in assay [2], in assay [3], in assay [4] and in assay [5].

For `Clc1ccc2c(c1)C(N1CCNCC1)=Nc1ccccc1O2`, the compound was classed as inactive in assay [1], in assay [2], in assay [3] and in assay [4]. Moreover, in assay [5], the AC50 was 47 µM (active).

As to `O=S(=O)(O)NC1CCCCC1`, the outcome in assay [1], in assay [2], in assay [3], in assay [4] and in assay [5] was inactive.

As to `COc1c(Cl)c(Cl)c(Cl)c(Cl)c1Cl`, the outcome in assay [1], in assay [2], in assay [3], in assay [4] and in assay [5] was inactive.

For `O=C(COc1ccc(Cl)cc1)N1CCN(Cc2ccc3c(c2)OCO3)CC1`, the result in assay [1], in assay [2], in assay [3] and in assay [5] was inactive. Further, the half-maximal activity concentration (AC50) in assay [4] is 100 µM (active).

`[Ca+2]`: the compound was classed as inactive in assay [1], in assay [2], in assay [3], in assay [4] and in assay [5].

`O=C1NC(=O)c2ccccc21`: the outcome in assay [1], in assay [2] and in assay [3] was inactive.

For the compound `CCCCCC=CCC(=O)OC`, the compound was called inactive in assay [1], in assay [2], in assay [3], in assay [4], in assay [5] and in assay [6].

As to `CC1CCC2CC1C2(C)C` (stereo unspecified), the result in assay [1], in assay [2], in assay [3], in assay [4] and in assay [5] was inactive.

As for `O=CCCc1ccccc1`, the compound was classed as inactive in assay [1], in assay [2], in assay [3] and in assay [5]. Also, in assay [4], the AC50 is 38 µM (active).

Regarding `CN(C)c1ccc(O)c2c1C[C@H]1C[C@H]3[C@H](N(C)C)C(=O)C(C(N)=O)=C(O)[C@@]3(O)C(=O)C1=C2O`, the outcome in assay [1], in assay [2], in assay [3] and in assay [4] was inactive.

Consider `COc1cc(C(C)(C)C)c(O)c(C(C)(C)C)c1`, for which the result in assay [1], in assay [2], in assay [3], in assay [4] and in assay [5] was inactive.

As for `CCN(CC)c1ccc(C(=C2C=CC(=[N+](CC)CC)C=C2)c2ccc(S(=O)(=O)O)cc2S(=O)(=O)[O-])cc1`, the result in assay [1], in assay [2], in assay [3], in assay [4] and in assay [5] was inactive.

Turning to `CC1(C)OC[C@@H]2O[C@@]3(C(=O)O)OC(C)(C)O[C@H]3[C@@H]2O1`, the call in assay [1], in assay [2], in assay [3], in assay [4] and in assay [5] was inactive.

Turning to `COc1ccc(Nc2ccccc2)c(C)c1`, the result in assay [1], in assay [2], in assay [5] and in assay [6] was inactive. Also, the AC50 in assay [3] is 151 µM (active); in assay [4], 79.9 µM (active).

For `CCCCCCCCCCCCN`, the compound was called inactive in assay [1], in assay [2], in assay [5] and in assay [6]. For the same compound, the AC50 is 15 µM (active) in assay [3] and 17.8 µM (active) in assay [4].

For `C=C(C)C(=O)Nc1ccc(Cl)c(Cl)c1`, the result in assay [1], in assay [2], in assay [3] and in assay [6] was inactive. Also, the AC50 in assay [4] was 13.6 µM (active); in assay [5], 26.5 µM (active).

Consider `OCc1cccnc1`, for which the call in assay [1], in assay [2], in assay [3], in assay [4] and in assay [5] was inactive.

As to `CSc1nnc(C(C)(C)C)c(=O)[nH]1`, the outcome in assay [1], in assay [2], in assay [3], in assay [4] and in assay [5] was inactive.

As to `O=C(OCc1ccccc1)C(=O)OCc1ccccc1`, the compound was called inactive in assay [1], in assay [2], in assay [3], in assay [4] and in assay [5].

Turning to `COc1cc(C)cc(O)c1`, the result in assay [1], in assay [2], in assay [3], in assay [4] and in assay [5] was inactive.

As to `O=C1c2ccccc2C(=O)N1SC1CCCCC1`, the compound was called inactive in assay [1], in assay [2], in assay [3] and in assay [5]. The half-maximal activity concentration (AC50) in assay [4] was 65.4 µM (active).

As to `C=CC[N+](C)(C)CC=C`, the result in assay [1], in assay [2], in assay [3], in assay [4], in assay [5] and in assay [6] was inactive.

As to `CCCCCOC(=O)CCC`, the call in assay [1], in assay [2], in assay [3], in assay [4] and in assay [5] was inactive.

On to `Clc1ccc(Cl)c(Cl)c1Cl`, for which the outcome in assay [1], in assay [2], in assay [3] and in assay [4] was inactive.

On to `CCOC(=O)c1ccccc1OC`, for which the compound was classed as inactive in assay [1], in assay [2], in assay [3], in assay [4] and in assay [5].

For the compound `CC1(C)CCC(C)(C)c2cc(C(=O)Nc3ccc(C(=O)O)cc3)ccc21`, the compound was classed as inactive in assay [1], in assay [2], in assay [3] and in assay [4].

With `C=CC(C)(C)O`, the result in assay [1], in assay [2], in assay [3], in assay [4], in assay [5] and in assay [6] was inactive.

Turning to `Clc1nc(C(Cl)(Cl)Cl)c(Cl)c(Cl)c1Cl`, the half-maximal activity concentration (AC50) is 52.4 µM (active) in assay [1] and 27.6 µM (active) in assay [4]. The compound was classed as inactive in assay [2], in assay [3] and in assay [5].

On to `C=CC(=O)NCOCC(C)C`, for which the outcome in assay [1], in assay [2], in assay [3], in assay [5] and in assay [6] was inactive. Also, the AC50 in assay [4] was 54.6 µM (active).

For the compound `CC(CCO)CCCC(C)(C)O` (stereo unspecified), the call in assay [1], in assay [2], in assay [3], in assay [4] and in assay [5] was inactive.

Take `O=c1[nH]c(=O)n([C@H]2CCCO2)cc1F`: the compound was called inactive in assay [1], in assay [2], in assay [3], in assay [4] and in assay [5].

For the compound `CCCC(=O)OCCC(C)CCC=C(C)C` (stereo unspecified), the result in assay [1] and in assay [2] was inactive. Further, the AC50 in assay [3] was 72 µM (active); in assay [4], 78.7 µM (active); in assay [5], 100 µM (active).

Take `O=c1oc(=O)c2cc3c(=O)oc(=O)c3cc12`: the call in assay [1], in assay [2], in assay [3] and in assay [4] was inactive.

For the compound `Nc1ccc(F)c([N+](=O)[O-])c1`, the outcome in assay [1], in assay [2], in assay [3], in assay [4] and in assay [5] was inactive.

For `CCCCCCCCCCCCCOS(=O)(=O)O`, the call in assay [1], in assay [2], in assay [3], in assay [4] and in assay [5] was inactive.
